Measured values from PubChem BioAssay AID651703 (Broad Institute, 2012).
Screen size: about 1,200 compounds; about 970 (81%) were called active. No rule for the calls is given here. So high a share suggests a set chosen from earlier hits. Not all results are given here. Measured potencies and affinities stand elsewhere. Non-standard residues stand in square brackets, D forms with d. Residues, ends and D or L forms follow the SMILES beside them. *: point of attachment. Ac5c = NC1(C(=O)O)CCCC1; Cbz = O=C(OCc1ccccc1)*

Target: Transforming acidic coiled-coil-containing protein 3 (Homo sapiens) (UniProt Q9Y6A5)
Assay: inhibition of ARNT PAS-B/TACC3 complex formation – biochemical, AlphaScreen, cherry-picked samples, confirmation (AID 651703);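 also: TACC3 partner is the GST-tagged E629A mutant dimer; hits lower the signal meaning they disrupt ARNT binding to TACC3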
Conditions: AlphaScreen His-ARNT PAS-B / GST-TACC3 binding, luminescence; series mostly up to 68 µM; activity change, negative = inhibition: at the top concentration

Activity change, negative = inhibition, inactive:
CN(C)C(=O)c1cccc(-c2ccc3c(c2)[C@@H]2[C@@H](CCN2C(=O)c2cccnc2)[C@@H](CO)N3)c1 -11.2%, O=C(C[C@H]1C=C[C@H](NS(=O)(=O)c2ccc(F)cc2)[C@H](CO)O1)N1CCN(c2ccccc2)CC1 -5.74%, C[C@H](CO)N1C[C@H](C)[C@@H](CN(C)Cc2ccccn2)Oc2ncc(C#CC3(O)CCCC3)cc2C1=O -21.8%, COc1ccc(OC)c(-n2nnnc2SCC(=O)Nc2ccccc2OC)c1 -24.6%, CC(=O)N(C)C1=C(O)c2ccccc2C(=O)C1=O 3.26%, O=C(Nc1ccc2c(c1)OCO2)c1ccc2c(c1)OCO2 -25.8%, COc1ccc(OC)c2nc3c(C(=O)NCCN(C)C)cccc3nc12 -2.27%, CN(C)CCNC(=O)c1cc(-c2ccccc2)on1 -1.32%, CCn1cc(/C=C2/SC(=S)NC2=O)c(C)n1 -2.57%, Nc1ccc2nn(-c3ccc(F)cc3)nc2c1 -35.2%, Cc1ccc(CNC(=O)c2cc(-c3ccccc3)on2)cc1 4.88%, COc1ccc(C2=C(C)CC(C)(C)NC2=O)cc1OC -25.1%, O=c1ccc(-c2ccc(S(=O)(=O)Nc3ccc(F)cc3)s2)n[nH]1 -18.8%, CCCCNC(=O)c1cc(-c2ccccc2)on1 1.77%, O=C(NCc1ccccc1)c1cc(-c2ccccc2)on1 2.2%, O=C(Nc1ncc2ccccc2n1)c1cc(-c2ccccc2)on1 -0.281%, O=C(NCCN1CCCCC1)c1cc(-c2ccccc2)on1 4.24%, Cn1c(NC(=O)c2cc(-c3ccccc3)on2)nc2ccccc21 -9.11%, O=c1c(C=NCCCn2ccnc2)c(-c2ccccc2)[nH]n1-c1nc2ccccc2s1 -25.4%, Cc1[nH][nH]c(=O)c1C(c1ccc(Cl)cc1)c1c(C)[nH][nH]c1=O 5.36%, Cc1[nH][nH]c(=O)c1C(c1ccc(O)c(Br)c1)c1c(C)[nH][nH]c1=O -7.14%, Cc1[nH][nH]c(=O)c1C(c1ccc(Br)cc1)c1c(C)[nH][nH]c1=O -17.9%, O=C(C[C@@H]1CC[C@H](NC(=O)Nc2cc(F)ccc2F)[C@@H](CO)O1)Nc1ccc(-c2ccccc2)cc1 -2.09%, COc1cc(C2C(C#N)=C(N)Oc3n[nH]c(C)c32)ccc1OC(=O)c1ccccc1 (centres undefined) -16.4%, COC(=O)C1(NC(=O)CNC(=O)OCc2ccccc2)CCCC1 (Cbz-Gly-[Ac5c]-OMe) -7.97%, Cn1c(N)c(C(=O)c2cc(-c3ccccn3)nc3ccccc23)c(=O)[nH]c1=O -17.4%, CCN(CC)CCCNc1nc2ccccc2c2[nH]c3ccc(OC)cc3c12 -7.38%, Cc1c(NC(=O)c2cccnc2C(=O)O)cccc1C(=O)O -3.04%, N#Cc1ccc(CC(=O)c2ccccc2)[nH]c1=O -8.48%, C[C@@H]1CN([C@H](C)CO)S(=O)(=O)c2ccc(C#Cc3ccccn3)cc2O[C@@H]1CN(C)C(=O)C1CC1 -9.78%, C[C@H](CO)N1C[C@H](C)[C@H](CN(C)Cc2cccnc2)Oc2cc(C#CCN(C)C)ccc2S1(=O)=O -10.9%, O=C(N[C@H]1CC[C@@H](CCn2cc(-c3ccccc3)nn2)O[C@@H]1CO)c1cnccn1 -5.38%, O=C(C[C@H]1CC[C@@H](NC(=O)c2ccccc2)[C@H](CO)O1)Nc1ccc(-c2ccccc2)cc1 -7.06%, O=C(C[C@@H]1CC[C@@H](NC(=O)c2ccccc2)[C@H](CO)O1)Nc1ccc(-c2ccccc2)cc1 -7.97%, CN1CCC(n2[nH]c(-c3ccccc3)c(Cc3ccccc3)c2=O)CC1 -10.5%, C[C@@H]1CN([C@@H](C)CO)C(=O)c2cc(NC(=O)CCN3CCOCC3)ccc2O[C@@H]1CN(C)Cc1ccncc1 -3.85%, C[C@H]1CN([C@@H](C)CO)C(=O)c2cc(C#Cc3ccccn3)cnc2O[C@@H]1CN(C)Cc1ccccc1 -12.5%, CC(C)NC(=O)N(C)C[C@H]1Oc2ccc(N(C)C)cc2CC(=O)N([C@@H](C)CO)C[C@@H]1C 0.668%, COc1ccc(-c2cnc3c(c2)C(=O)N([C@H](C)CO)C[C@@H](C)[C@H](CN(C)Cc2cccnc2)O3)cc1 -5.95%, C[C@H](CO)N1C[C@H](C)[C@H](CN(C)C(=O)NC2CCCCC2)Oc2ccc(NS(=O)(=O)c3cccs3)cc2CC1=O -6.44%, COc1ccc(CN(C)C[C@@H]2Oc3ccc(NC(=O)Cn4cnnn4)cc3C(=O)N([C@@H](C)CO)C[C@H]2C)cc1 -9.62%, CC(C)NC(=O)Nc1ccc2c(c1)CC(=O)N([C@H](C)CO)C[C@H](C)[C@H](CN(C)S(=O)(=O)c1cccs1)O2 -14.9%, Cc1cc(C)n2nc(-c3cccc(Br)c3)cc2n1 0.525%, N/C(=N\NS(=O)(=O)c1ccccc1Cl)c1ccccn1 -23%, S=c1[nH]nc(-c2cc3c(s2)-c2ccccc2CC3)o1 -31.4%, COc1cc2c(cc1OC)-c1cc(Nc3cccc(C)c3)nc(=O)n1CC2 5.52%, O=C(NCCc1ccccc1)c1ccc(=O)[nH]c1 -5.64%, O=C(COC(=O)c1ccc([N+](=O)[O-])o1)NCc1ccccc1 -21.1%, NS(=O)(=O)c1ccc(CCNC(=O)COC(=O)c2ccc([N+](=O)[O-])o2)cc1 -30.5%, NC(=O)CC(NC(=O)c1ccccc1)c1ccc(NCc2ccccn2)c([N+](=O)[O-])c1 (centres undefined) -13.6%, COc1cc(/C=N/NC(=O)CSc2n[nH]c(=O)[nH]c2=O)cc(OC)c1O -11%, O=C(c1cc(-c2ccccc2)on1)N1CCC(CO)CC1 -1.3%, O=C(c1cc(-c2ccccc2)on1)N1CCC(N2CCOCC2)CC1 -4.7%, Cc1[nH]c(=O)[nH]c(=O)c1/C=N/NC(=O)[C@H](C)NC(=O)OC(C)(C)C -1.1%, COc1ccc(-c2nnc(SCC(=O)NC3CC3)o2)cc1 -3.22%, COC(=O)C[C@@H]1CC[C@@H](NS(=O)(=O)c2ccc(OC)cc2)[C@H](CO)O1 -0.059%, Cc1[nH]cnc1CN1CCc2c(c3ccccc3n2C)C1=O -21.6%, COc1ccc(C(=O)Nc2nc3ccccc3[nH]2)cc1S(=O)(=O)N1CCOCC1 -27.7%, CCOc1cc2nc(-c3ccc(OC)c(OC)c3)nc(NCCCN3CCOCC3)c2cc1OC -5.91% [at 35 µM], O=C(NCCCN1CCOCC1)c1cc(-c2ccccc2)on1 6.12%, O=C(NCCN1CCOCC1)c1cc(-c2ccccc2)on1 -3.9%, C#CCOCCOCCOCCNc1nc(N2CCN(C(=O)Cn3cc(CCCCN)nn3)CC2)nc(N2CCN(C(=O)[C@H](CCCCN)n3cc(CCCC)nn3)CC2)n1 -8.06%, C#CCOCCOCCOCCNc1nc(N2CCN(C(=O)[C@H](CCC(=O)O)n3cc([C@@H](N)CCCCN)nn3)CC2)nc(N2CCN(C(=O)[C@H](CCCCN)n3cc([C@@H](N)CC(N)=O)nn3)CC2)n1 -14.6%, C#CCOCCOCCOCCNc1nc(N2CCN(C(=O)[C@H](CCCCN)n3cc([C@@H](N)CC(N)=O)nn3)CC2)nc(N2CCN(C(=O)[C@H](CCCCN)n3cc([C@@H](N)CC(N)=O)nn3)CC2)n1 -22%, C#CCOCCOCCOCCNc1nc(N2CCN(C(=O)C([C@@H](C)O)n3cc([C@@H](N)CCCCN)nn3)CC2)nc(N2CCN(C(=O)C([C@@H](C)O)n3cc([C@@H](N)CCCCN)nn3)CC2)n1 (some centres undefined) -11%, CCOc1cc(C(=O)NC2CC(C)(C)NC(C)(C)C2)cc(OCC)c1OCC -3.7%, c1ccc(CN2CCN(CCCNc3ccc4nnc(-c5ccccc5)n4n3)CC2)cc1 -28.4%, Oc1cccc(CN2CCOCC2)c1O -3.34%, COc1ccc(C(=O)NNC(=O)Cc2coc3cc(OC)ccc23)cc1 -12.1%, CCN(/N=C/c1ccccc1)c1cc(=O)n(C)c(=O)[nH]1 -29.9%, O=C(Nc1ccccc1)N1CCCCN2[C@H](C1)[C@H](c1ccc(C#CC3CC3)cc1)[C@@H]2CO -25.8%, CC(C)(C)c1cc(C(=O)NCCCn2ccnc2)cc(C(C)(C)C)c1 -17.3%, O=C(NCCCn1ccnc1)c1cc(-c2ccccc2)on1 -3.75%, COc1ccc(-c2cnc3c(c2)C(=O)N([C@H](C)CO)C[C@H](C)[C@H](CN(C)Cc2cccnc2)O3)cc1 -2.08%, O=C(O)C1C2C=CC(C2)C1C(=O)NCCCn1ccnc1 (centres undefined) -5.06%, O=C(C1CC1)N1CCc2cc(Br)cc(S(=O)(=O)NCc3ccccn3)c21 -4.26%, CN(c1ccc(C(=O)N2CCc3ccccc3C2)cc1)S(C)(=O)=O -30.6%, CO[C@H]1CN(C)C(=O)c2cc(NS(=O)(=O)CC(F)(F)F)ccc2OC[C@H](C)N(Cc2cccnc2)C[C@@H]1C -3.73%, O=C(Nc1ccc(Br)cn1)c1cccc(C(=O)Nc2ccc(Br)cn2)c1 -24.4%, O=C(NC1Cc2ccccc2C1)c1cc(-c2ccccc2)on1 -0.19%, c1c[nH]c(CN2CCN(Cc3ncc[nH]3)CC2)n1 -24%, CC1(C)CC(=O)C=C(Nc2ccccc2N)C1 13.5%, O=c1[nH]cnc2c1C(c1ccccc1[N+](=O)[O-])c1c(nc[nH]c1=O)O2 -10.3%, O=C(NCCCCO)c1cc(-c2ccccc2)on1 -1.85%, O=C1CN(C(=O)COC(=O)c2ccc([N+](=O)[O-])o2)c2ccccc2N1 -18.7%, O=C(O)c1c[nH]c2c([N+](=O)[O-])cccc2c1=O -5.07%, O=C(N/N=C/c1c(Cl)nc2ccccn2c1=O)c1cccnc1 -20.1%, C[C@H](CO)N1C[C@H](C)[C@@H](CN(C)C(=O)Nc2ccc(C(F)(F)F)cc2)Oc2ncc(C3=CCCC3)cc2C1=O -28.6%, O=C(Nc1cnc2ccccc2c1)c1cc(-c2ccccc2)on1 -3.86%, CCOC(=O)N1CCN(C(=O)CSc2ccc3nnc(-c4ccccn4)n3n2)CC1 -23.3%, O=C(Nc1cccc(F)c1)c1cccnc1NCCc1ccccc1 -12.3%, Cc1ccc(C2=CSC3=NS(=O)(=O)CCN23)cc1 -17.9%, O=C(Nc1ccc2nc(-c3ccccn3)[nH]c2c1)C1CCCCC1 -26.6%, O=C(NN=C1CCCC1)c1ccc(O)cc1O -19%
